The list is not random: actives were taken first. Their share in the collection is about 5.2%.
TrxR1 substrate: qHTS Assay for Substrates of Mammalian Selenoprotein Thioredoxin Reductase 1 (TrxR1): qHTS | Potency, µM (doses to about 114 µM), for inactives: at the top dose activity change, negative = substrate turnover | Thioredoxin reductase 1, cytoplasmic (Rattus norvegicus), O89049 | purified TrxR1 substrate turnover, NADPH consumption readout | hit rate 0.01% among 390,000; note: nearly all actives have a fitted effect of over 50% in size
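Rat TrxR1, dispensed at 90 nM, was prereduced with 400 uM NADPH (final) for 5 min at ~22 deg C, then incubated with compound 15 min before 400 uM selenite. A first-read NADPH fluorescence drop versus no-compound background flagged substrates.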
PLK1 PBD block: qHTS for Inhibitors of PLK1-PDB (polo-like kinase 1 - polo-box domain): Primary Screen; Potency, µM, without a hit: max response, negative = inhibition, usual class: inhibitors; AID 720504, 2013; Serine/threonine-protein kinase PLK1 (Homo sapiens), P53350; Plk1 PBD binding of FITC phosphopeptide, fluorescence polarization; hit rate 2.8% among 360,000; note: series mostly up to about 57 µM; nearly all actives have a fitted effect of over 65% in size
TrxR1 inh: qHTS Assay for Inhibitors of Mammalian Selenoprotein Thioredoxin Reductase 1 (TrxR1): qHTS | Thioredoxin reductase 1, cytoplasmic (Rattus norvegicus), O89049 | recombinant rTrxR1, NADPH fluorescence consumption, selenite substrate | Potency, µM (series often up to 114 µM), inactives show at the top dose activity change, negative = inhibition, most hits filed as inhibitors | hit rate 1% among 390,000 | AID 588453, 2011; note: nearly all actives have a fitted effect of over 65% in size
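Rat TrxR1 (90 nM in the dispensed reagent) was pre-reduced with 400 uM NADPH for 5 min at room temperature, then incubated with compound for 15 min. After 400 uM selenite was added, NADPH fluorescence (Ex 340/Em 450 nm) was followed for 8 min.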
IDH1 R132H inh: qHTS for Inhibitors of mutant isocitrate dehydrogenase 1 (IDH1): qHTS; Isocitrate dehydrogenase [NADP] cytoplasmic (Homo sapiens), O75874; IDH1-R132H enzyme, NADPH consumption, diaphorase/resazurin fluorescence; Potency, µM (titrated, usually from 76.6 µM), for the others: at the highest dose activity change, negative = inhibition, usual class: inhibitors; hit rate 0.093% among 390,000; note: nearly all actives have a fitted effect of over 65% in size
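IDH1-R132H (0.5 ug/mL) preincubated 30 min with compound, then NADPH (0.016 mM) and alpha-KG (2 mM) added; 80 min at RT, pH 7.5. Remaining NADPH coupled via diaphorase/resazurin to fluorescence (540/590 nm); concentration-response curves normalized to no-enzyme control.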
Sfp inh: qHTS Assay for Inhibitors of Bacillus subtilis Sfp phosphopantetheinyl transferase (PPTase); Potency, µM, for the others: largest response in the series, negative = inhibition, actives largely listed as inhibitors; Biochemical Sfp PPTase activity, qHTS; hit rate 3.5% among 310,000; 4'-phosphopantetheinyl transferase ffp (Bacillus subtilis), Q9F4F7;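 note: the enzyme is Sfp with the accession as filed and its product quenches rhodamine fluorescence; 0% = enzyme reaction without inhibitor and -100% = no enzyme wells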
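After 15 min at room temperature with compound, 15 nM Sfp received 5 uM rhodamine-CoA plus 12.5 uM BHQ-2-ybbR (50 mM Hepes pH 7.6, 10 mM MgCl2). Rate came from the fluorescence difference over 30 min, ex 525/em 598 nm.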
VDR inhibitor: Inhibitors of the vitamin D receptor (VDR): qHTS | Vitamin D3 receptor (Homo sapiens), P11473 | VDR-SRC2-3 peptide fluorescence polarization, 2 h | Potency, µM, inactives show max response, negative = inhibition, actives largely listed as inhibitors | hit rate 0.93% among 400,000 | AID 504847, 2011
Target sequence (P11473 whole entry, looked up): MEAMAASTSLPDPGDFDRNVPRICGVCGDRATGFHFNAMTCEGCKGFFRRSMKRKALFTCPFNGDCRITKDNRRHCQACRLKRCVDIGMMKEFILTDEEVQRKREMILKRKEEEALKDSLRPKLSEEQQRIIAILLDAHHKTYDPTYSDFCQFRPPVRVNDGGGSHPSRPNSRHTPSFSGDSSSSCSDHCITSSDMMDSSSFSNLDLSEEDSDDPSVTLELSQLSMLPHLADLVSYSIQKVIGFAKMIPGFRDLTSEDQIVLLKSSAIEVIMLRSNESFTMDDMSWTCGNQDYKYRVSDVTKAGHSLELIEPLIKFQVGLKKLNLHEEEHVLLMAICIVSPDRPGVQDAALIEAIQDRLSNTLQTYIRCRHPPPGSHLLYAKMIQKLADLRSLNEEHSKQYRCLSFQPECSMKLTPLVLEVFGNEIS
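The screen uses fluorescence polarization to detect compounds that interfere with recruitment of the SRC2-3 coactivator peptide to VDR; plates are read after 2 h at room temperature.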
* hit, by the source's call; i = inactive; ? = inconclusive; nt = no result given; ! = not active in a repeat; [ ] = another dose, or the depositor's remark. Calls come from the whole dose curve; as a rule, active = well fitted curve in the direction sought with a large enough effect; inconclusive = small, poorly fitted or top-dose-only effect, or another doubt; inactive = no such curve, though single readings can be large; an effect the other way counts as inactive or inconclusive. Unless noted, % is set by controls: 0 for no effect and ±100 for the full control effect; potency is the fitted concentration of half-maximal effect.

SMILES | TrxR1 substrate | PLK1 PBD block | TrxR1 inh | IDH1 R132H inh | Sfp inh | VDR inhibitor
COc1cccc(/C=C/c2nc(C#N)c(N3CCC(C(N)=O)CC3)o2)c1 | i | nt | 79µM* | 2% | nt | 13%
COc1ccc(OC)c2sc(Cl)nc12 | 0% | 19µM* | -1% | 4% | -19% | 12%
CN(C)c1ccc(-c2cc(NCc3ccccc3)ncn2)cc1 | nt | nt | nt | nt | -10% | -24%
CC(=O)N1CCc2c(sc3c2c(=O)n(-c2ccccc2)c(=O)n3CC(=O)c2ccccc2)C1 | -1% | nt | 11% | 1% | nt | -8%
N#CC(C#N)=C1C(=O)N(CCN2CCCCC2)c2ccccc21 | -4% | -21% | -3% | 3% | 1% | 13%
Cc1ccc(NC(=O)C2c3ccccc3-c3ccccc32)cc1 | nt | 2% | nt | nt | nt | nt
CCC(C)/C=C/C1=CC2=C(Cl)C(=O)C3(C)OC(=O)C(C(=O)C(C)C(C)O)C3C2=CO1 (stereo not drawn) | -3% | -5% | -18% | -18% | 32µM* | -27%
Cc1cc(N)c2ccccc2[n+]1CCCCCCCCCC[n+]1c(C)cc(N)c2ccccc21 | 11%[57.1 µM] | nt | 13%[57.1 µM] | nt | 4.5µM*! | -6%
COc1ccc(C2=NS(=O)(=O)N(C)C(C(=O)Nc3ccc(C)cc3)=C2)cc1 | 0%[57.1 µM] | 2% | 6%[57.1 µM] | 2% | 3% | -2%
Cc1sc(N/N=C/c2cc([N+](=O)[O-])ccc2O)nc1-c1ccccc1 | -4% | 15µM* | 28% | -6% | -4% | ?
CCOC(=O)Cc1csc(NC(=S)NC(=O)c2ccc(C)cc2)n1 | -6% | 5% | -4% | 12% | -12% | -4%
COc1ccc(Nc2nc(-c3sc(NC(C)=O)nc3C)cs2)cc1 | nt | nt | nt | nt | 40µM* | nt
COc1cccc(C2CC(c3ccc(Cl)cc3)n3nc(N)nc3N2)c1 (stereo not drawn) | 0%[57.1 µM] | 21µM* | 17%[57.1 µM] | -7% | 11% | ?
COCCCNC(=S)N1CCN(S(=O)(=O)c2ccc(OC)cc2)CC1 | 20%[57.1 µM] | 21µM* | 33%[57.1 µM] | 9% | -5% | -5%
CC(C)OC(=O)COc1cc(O)c2c(=O)cc(-c3ccccc3)oc2c1 | -1% | -2% | 8% | 0% | -11% | -11%
COc1cc(/C=C2\S/C(=N/S(=O)(=O)Cc3ccccc3)NC2=O)c([N+](=O)[O-])cc1OC | -15% | -17% | -15% | 0% | -1% | -28%
Cc1nc(C#N)c(N/N=C/c2cccc(Cl)c2)o1 | -5% | -10% | ? | 5% | -6% | ?
O=C(O)CN1C(=O)/C(=C/c2ccc(N3CCCCC3)o2)SC1=S | 5% | -6% | 28µM* | 10µM* | 28µM* | ?
Cc1cc(O)c(C(C)C)cc1N=Cc1ccccc1O | -9% | 10% | -21% | 18% | 14µM* | 40µM*
CCC(C(=O)Nc1nc(C)c(C)s1)c1ccccc1 (stereo not drawn) | -5% | 0% | 19%[57.1 µM] | 4% | 50µM* | 1%
N#CCCn1c(=O)c(-c2cccs2)nc2cnc(N3CCNCC3)nc21 | nt | nt | nt | nt | -8% | -13%
Cc1ccccc1S(=O)(=O)N1[C@@H](c2ccc(Br)cc2)C(C(=O)O)=CC[C@H]1c1ccc(Cl)cc1 | -6% | 21µM* | ? | 6% | nt | ?
Nc1nc(Nc2ccccc2F)nc(N2CCOCC2)c1[N+](=O)[O-] | -2%[57.1 µM] | -5% | -9%[57.1 µM] | 2% | 8% | -9%
CCCSc1ccccc1C(=O)N1CCN(C(=O)c2ccco2)CC1 | -1% | -25% | -35% | -7% | 6% | 4%
Clc1ccccc1CNCc1ccc2c(c1)OCO2 | nt | -15% | nt | 3% | nt | nt
SMILES | TrxR1 substrate | PLK1 PBD block | TrxR1 inh | IDH1 R132H inh | Sfp inh | VDR inhibitor
FC(F)(F)c1cc(NC(=S)Nc2ccc3ccccc3c2)cc(C(F)(F)F)c1 | nt | nt | nt | nt | -2% | -19%
CCN(c1ccccc1)S(=O)(=O)c1cccc(C(=O)Nc2cccc(C)n2)c1 | nt | -2% | nt | 4% | nt | nt
Cc1ccc([C@H]2C(C(=O)O)=CC[C@@H](c3ccc(Cl)c(Cl)c3)N2S(=O)(=O)c2ccc(C)cc2)cc1 | 0% | 30µM* | 15% | -3% | nt | -26%
COc1ccccc1Nc1nc2c(s1)CCC2 | 6%[57.1 µM] | 27µM* | -3%[57.1 µM] | 2% | 40µM* | -18%
CCOC(=O)/C(=C\c1cn(C)c2ccccc12)[N+](=O)[O-] | -13% | 1.7µM* | 18µM* | 0% | 4% | 50µM*
Cc1ccc(CNc2ccc3c(c2)OCO3)cc1 | 6% | -26% | ? | 15% | 56µM* | -23%
Cc1cc(=O)oc2cc(OCC(=O)N3CCN(c4ccccc4)CC3)c(Cl)cc12 | 5% | 9% | 17% | -5% | 12% | -4%
CCCC(C)NC(=O)/C=C/c1cccc([N+](=O)[O-])c1 (stereo not drawn) | 2%[57.1 µM] | 0% | -1%[57.1 µM] | -1% | 4% | 17%
O=C1NC(=S)S/C1=C\c1cc2ccccc2nc1N1CCCCC1 | -11% | 11µM* | ? | 2% | 5% | -6%
Cc1ccc(OCCSc2nc(-c3ccccc3C)nc3cc(=O)[nH]n23)cc1Cl | 17%[57.1 µM] | nt | 17%[57.1 µM] | 2% | nt | 9%
O=C(NC(=S)Nc1ccc(CN2CCOCC2)cc1)c1cccc([N+](=O)[O-])c1 | -19%[57.1 µM] | -19% | 3%[57.1 µM] | 5% | 45µM* | -18%
COC(=O)c1sc(N2C(=O)C(O)=C(C(=O)c3ccc(C)o3)C2c2cccs2)nc1C (stereo not drawn) | -12% | 27µM* | ? | -4% | ? | -15%
CC(C)NC(=O)N1CC[C@@]2(CCCN(C(=O)c3ccncc3)C2)C1 | nt | nt | nt | nt | 0% | -2%
CSc1nc2c(c(=O)n1C)SC(C)C2 (stereo not drawn) | 2%[57.1 µM] | -1% | 1%[57.1 µM] | 5% | 50µM* | -6%
O=C(N/N=C/c1ccc(Br)s1)c1ccccc1[N+](=O)[O-] | -21% | -6% | -17% | 9% | 5% | 3%
Cn1c(CNC(=O)c2ccc(F)cc2)nc2ccccc21 | -1% | 27µM* | 2% | -10% | 13% | 79µM*
COc1ccc(C)cc1NC(=O)C(Sc1nnc2ccccn12)c1ccccc1 (stereo not drawn) | 7% | -13% | 17% | 13% | 7% | -18%
CSc1ccc(C(c2c(C(=O)O)[nH]c3ccccc23)c2c(C(=O)O)[nH]c3ccccc23)cc1 | 4% | 11µM* | 2% | -3% | 25% | -27%
